Calls of active or inactive are those of the source.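 The calls were made as follows, unless noted: active = fluorescence slope after compound addition differing from the mean of all screened samples at 99.7% confidence, in either direction; inactive = the rest.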

A short description of assay [1]: inhibitors of TNFa-induced NFkB p65 translocation, primary screen, imaging, HUVEC, MLSMR starter and 10KST1 sets (AID 438;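 active = inhibition above 20% together with a positive visual image hit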;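 also: compound added about 3h40 before a 20 min TNFalpha stimulation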;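 as to inhibition: signal is the nuclear over cytoplasmic p65 intensity ratio per well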). Particulars: HUVEC TNFa-induced p65 nuclear translocation; cell count: measured here: nuclei count (cytotoxicity indicator), at 2.08 µM; inhibition: at 2 µM, stronger effect = higher value, 0% TNFa-plus-vehicle, 100% no-TNFa wells.
The nature of assay [2]: inhibitors of mutant huntingtin aggregation, primary screen, imaging, exon1htt(103Q)mCFP cells, high-content imaging (AID 483;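 active = visual image review flags a hit and inhibition of aggregation exceeds 20%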;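 also: compound exposure lasted 3 days before fixation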;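 as to nuclei count: percent of the per-plate median nuclei count of sample wells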). Particulars: exon1htt(103Q)mCFP cell line, aggregate imaging, at 2 µM; inhibition of aggregation: stronger effect = higher value; nuclei count: measured here: cell count, toxicity.
Assay [3] can be described thus: inhibitors of E-selectin induction by TNFa, primary screen, imaging, HUVEC, immunofluorescence, MLSMR starter and 10KST1 sets (AID 487;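 active = visually confirmed hit in the image check and inhibition above 20%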;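 as to inhibition: signal is fraction of cell area covered by stained E-selectin grains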;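 as to nuclei count: 100% = median nuclei count of all wells on the same plate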). Particulars: HUVEC TNFalpha-induced E-selectin immunofluorescence imaging, at 2 µM; inhibition: stronger effect = higher value; nuclei count: measured here: cell number, toxicity.
Assay [4] deals with Voltage-gated potassium channel subunit beta-2 (Rattus norvegicus) (UniProt P62483). The experiment in a line: KvBeta enzyme negative modulators, primary screen, biochemical, NADPH fluorescence (AID 622;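 active = fluorescence slope higher than the sample average by over 3 SD, cut at about -0.22 in these data, passing the limit was not always enough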;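 also: slope of raw intensity against log time taken from 70 to 1610 s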). Conditions: recombinant KvBeta, 4-cyanobenzaldehyde reduction, at 10 µM, stronger effect = higher value.
For assay [5] the target is unchanged. The assay can be described thus: KvBeta positive modulators, primary screen, biochemical, NADPH fluorescence (AID 623;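 active = NADPH fluorescence slope more negative than the mean of all samples by about 3 SD, 99.7% confidence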;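 also: fluorescence intensity change per second fitted from 20 to 320 s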). Conditions: Recombinant KvBeta, NADPH fluorescence decrease slope, 10 min; at 10 µM; stronger effect = lower value.
In assay [6] the target is Alpha-2C adrenergic receptor (Homo sapiens) (UniProt P18825). The assay can be described thus: modulators of alpha2C/GIRK thallium flux, primary screen, cell-based, HEK293 alpha2C/GIRK1/2 (AID 624).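 Also: slope of fluorescence ratio to pre-addition baseline per second over 15 to 24 s.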 Conditions: thallium flux BTC fluorescence, at 10 µM, actives lie on both sides.
Assay [7] in a line: inhibitors of Sendai virus-induced IRF3 signaling, primary screen, TLR/RLR signaling modifier project, cell-based, Sendai virus stimulus, luciferase, 10K MLSCN set (AID 602276;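 active = inhibition at or above 50% at 10 µM; inactive = inhibition below 50%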;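 also: firefly luciferase from ISG56 promoter only with Renilla not read in this screen; 0% = Sendai virus plus DMSO and 100% = medium plus DMSO without virus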). Conditions: HEK293 RL24 IRF3 luciferase reporter, at 10 µM, stronger effect = higher value. (Reporter assays use an easily measured gene product as a stand-in for the process of interest.)
A short description of assay [8]: inhibitors of poly I:C-induced TLR3 signaling, primary screen, cell-based, poly I:C stimulus, luciferase, 10K MLSCN set (AID 602277;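 active = inhibition of the reporter signal at or above 50%; inactive = inhibition below 50%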). Conditions: HEK293-TLR3 RL24 IRF3 luciferase reporter, at 10 µM, stronger effect = higher value.

Sequence of Alpha-2C adrenergic receptor (Homo sapiens) (P18825 whole entry, looked up): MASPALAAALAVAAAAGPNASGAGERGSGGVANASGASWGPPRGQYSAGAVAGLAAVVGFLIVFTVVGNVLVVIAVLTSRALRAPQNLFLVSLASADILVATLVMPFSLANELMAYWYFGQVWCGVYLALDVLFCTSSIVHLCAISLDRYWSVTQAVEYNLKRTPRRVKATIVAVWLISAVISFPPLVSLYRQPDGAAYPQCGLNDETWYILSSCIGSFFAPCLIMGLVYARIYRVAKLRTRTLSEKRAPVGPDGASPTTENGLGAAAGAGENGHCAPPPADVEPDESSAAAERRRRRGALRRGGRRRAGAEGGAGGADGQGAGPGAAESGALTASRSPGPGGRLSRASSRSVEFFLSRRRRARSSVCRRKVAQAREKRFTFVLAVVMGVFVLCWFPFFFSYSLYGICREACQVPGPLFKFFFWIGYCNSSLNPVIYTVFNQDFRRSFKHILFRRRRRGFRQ
Sequence of Voltage-gated potassium channel subunit beta-2 (Rattus norvegicus) (P62483 whole entry, looked up): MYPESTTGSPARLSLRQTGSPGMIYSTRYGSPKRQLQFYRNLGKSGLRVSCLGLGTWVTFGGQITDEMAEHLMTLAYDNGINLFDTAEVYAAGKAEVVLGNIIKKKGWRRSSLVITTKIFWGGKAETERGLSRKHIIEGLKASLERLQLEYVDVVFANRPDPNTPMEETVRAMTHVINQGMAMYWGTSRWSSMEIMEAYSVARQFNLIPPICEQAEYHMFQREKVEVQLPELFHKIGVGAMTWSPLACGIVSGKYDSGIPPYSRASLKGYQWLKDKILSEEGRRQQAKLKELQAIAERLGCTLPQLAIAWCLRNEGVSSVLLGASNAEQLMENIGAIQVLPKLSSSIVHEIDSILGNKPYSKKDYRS

On to `CC(C)(C)NC(=O)Cn1nnnc1-c1nonc1N`, for which the cell count in assay [1] came to 433. Moreover, the inhibition in assay [1] is 9.2% (inactive); in assay [3], -94.7% (inactive); in assay [7] it was -5.7% (inactive); in assay [8], -10.1% (inactive). Besides, the inhibition of aggregation in assay [2] was -5.9% (inactive). In addition, the nuclei count in assay [2] and in assay [3] was 120% each time. For the same molecule, the fluorescence slope in assay [4] is -0.618 (inactive). In addition, the NADPH fluorescence slope in assay [5] is -4.6e-05 (inactive). In addition, the slope in assay [6] is 0.00302 (inactive).

On to `Cc1ccc(S(=O)(=O)C2(C(=O)NC3CCCC3)CC2)cc1`, for which the cell count in assay [1] was determined as 463. Also, the inhibition in assay [1] was -4.2% (inactive); in assay [3], -58.4% (inactive); in assay [7], 13.7% (inactive); in assay [8] it was 36.5% (inactive). Moreover, the inhibition of aggregation in assay [2] is -10.8% (inactive). Further, the figures for the nuclei count in assay [2] and in assay [3] were 110% and 115%, respectively. The fluorescence slope in assay [4] was -0.602 (inactive). The NADPH fluorescence slope in assay [5] is 1.6e-05 (inactive). Also, the slope in assay [6] was 0.00643 (inactive).

Regarding `CCN(CC)S(=O)(=O)c1ccc(Cl)c(C(=O)OC)c1`, in assay [1], the cell count was 456. For the same molecule, the inhibition in assay [1] is -5% (inactive); in assay [3], 8.3% (inactive); in assay [7], 20.5% (inactive); in assay [8] it was 21.4% (inactive). Besides, the inhibition of aggregation in assay [2] was 0.1% (inactive). In addition, the nuclei count in assay [2] was 87.5%; in assay [3], 123%. Besides, in assay [4], the fluorescence slope was -0.493 (inactive). In addition, in assay [5], the NADPH fluorescence slope was -2.2e-05 (inactive). In addition, the slope in assay [6] is 0.00748 (inactive).

For `CCc1cccc(NC(=O)Cn2cc3c(n2)CCCC3)c1`, the cell count in assay [1] amounted to 759. Also, the inhibition in assay [1] was -2.8% (inactive); in assay [3] it was -27.9% (inactive); in assay [7] it was 13.7% (inactive); in assay [8], 26.6% (inactive). Also, the inhibition of aggregation in assay [2] is 7.5% (inactive). The nuclei count in assay [2] was found to be 101%; in assay [3] it was 113%. The fluorescence slope in assay [4] is -0.506 (inactive). For the same molecule, the NADPH fluorescence slope in assay [5] was -2.1e-05 (inactive). In addition, the slope in assay [6] was 0.0103 (active).

In the case of `O=C(OCCN=C1NS(=O)(=O)c2ccccc21)C1CC(=O)N(c2ccc(Cl)cc2)C1` (centres undefined), in assay [1], the cell count came out at 354. In addition, the inhibition in assay [1] was 2.7% (inactive); in assay [3], -44.7% (inactive); in assay [7], 6.2% (inactive); in assay [8] it was 23.6% (inactive). Besides, the inhibition of aggregation in assay [2] is -0.2% (inactive). Moreover, the results for the nuclei count in assay [2] and in assay [3] were 118% and 107%, respectively. The fluorescence slope in assay [4] is -0.448 (inactive). In assay [5], the NADPH fluorescence slope is 2.4e-05 (inactive). Besides, in assay [6], the slope was 0.00337 (inactive).

Take `COc1ccccc1C1/C(=C(/O)c2ccccc2)C(=O)C(=O)N1CC(C)C` (centres undefined): the cell count in assay [1] was found to be 430. Further, the inhibition was -3.3% (inactive) in assay [1], -43.1% (inactive) in assay [3], 11.4% (inactive) in assay [7] and 20.6% (inactive) in assay [8]. Also, the inhibition of aggregation in assay [2] is -2% (inactive). The nuclei count in assay [2] was found to be 112%; in assay [3] it was 124%. Further, the fluorescence slope in assay [4] was -0.629 (inactive). Besides, the NADPH fluorescence slope in assay [5] was -2.2e-05 (inactive). In addition, the slope in assay [6] is 0.00652 (inactive).

As to `CCCCOc1ccc(-c2nnn(C(C)(C)C(=O)OC)n2)cc1`, in assay [1], the cell count is 602. The inhibition was -6.3% (inactive) in assay [1], 1.6% (inactive) in assay [3], -33.8% (inactive) in assay [7] and -125% (inactive) in assay [8]. In addition, in assay [2], the inhibition of aggregation was 7% (inactive). The nuclei count in assay [2] worked out at 67.8%; in assay [3], 102%. In addition, in assay [4], the fluorescence slope was -0.502 (inactive). In addition, the NADPH fluorescence slope in assay [5] was -0.00029 (active). Besides, the slope in assay [6] is 0.0068 (inactive).

Consider `Nc1nonc1-n1nnc(C(=O)c2ccccc2)c1-c1ccccc1`, for which the cell count in assay [1] is 412. Further, the inhibition in assay [1] is -20% (inactive); in assay [3] it was 28.1% (inactive); in assay [7], 10.9% (inactive); in assay [8] it was 2.08% (inactive). Moreover, the inhibition of aggregation in assay [2] was 1.5% (inactive). In addition, the nuclei count is 110% in assay [2] and 103% in assay [3]. In addition, the fluorescence slope in assay [4] was -0.571 (inactive). In assay [5], the NADPH fluorescence slope was 7.3e-06 (inactive). In addition, the slope in assay [6] was 0.00623 (inactive).

Consider `Cc1ccccc1NS(=O)(=O)c1cc(C(=O)N2CCCC2)ccc1C`, for which the cell count in assay [1] is 481. Moreover, the inhibition in assay [1] is -7.1% (inactive); in assay [3], 9.5% (inactive); in assay [7] it was -10.7% (inactive); in assay [8], 6.74% (inactive). Moreover, the inhibition of aggregation in assay [2] is 16.1% (inactive). In addition, the nuclei count in assay [2] turned out to be 86.1%; in assay [3], 94.2%. Besides, the fluorescence slope in assay [4] was -0.601 (inactive). In addition, the NADPH fluorescence slope in assay [5] is -3.9e-05 (inactive). The slope in assay [6] is 0.00473 (inactive).

As to `CN(C)S(=O)(=O)N1CCN(c2cccc(Cl)c2)CC1`, the cell count in assay [1] was 411. In addition, the inhibition is -0.2% (inactive) in assay [1], -14.6% (inactive) in assay [3], 10.3% (inactive) in assay [7] and 20.7% (inactive) in assay [8]. In assay [2], the inhibition of aggregation was 16.9% (inactive). The nuclei count worked out at 87.3% in assay [2] and 99.2% in assay [3]. Besides, the fluorescence slope in assay [4] is -0.514 (inactive). Also, in assay [5], the NADPH fluorescence slope is 7.3e-06 (inactive). The slope in assay [6] is 0.00363 (inactive).

As for `O=C(O)Cc1ccccc1C(=O)O`, the cell count in assay [1] worked out at 685. Moreover, the inhibition was -0.4% (inactive) in assay [1], -66.3% (inactive) in assay [3], 13.7% (inactive) in assay [7] and 11.2% (inactive) in assay [8]. In assay [2], the inhibition of aggregation was 0% (inactive). The nuclei count in assay [2] stood at 99.9%; in assay [3], 142%. Further, the fluorescence slope in assay [4] is -0.491 (inactive). Also, the NADPH fluorescence slope in assay [5] is -5e-05 (inactive). Moreover, the slope in assay [6] is 0.00429 (inactive).

Take `CC(C)=CCC(C)(C)C1OCCN1C(=O)c1ccccc1` (centres undefined): in assay [1], the cell count was found to be 450. Moreover, the inhibition in assay [1] is 1.5% (inactive); in assay [3], 10.2% (inactive); in assay [7] it was 8.82% (inactive); in assay [8] it was 12.9% (inactive). In addition, the inhibition of aggregation in assay [2] is 1.2% (inactive). In addition, the nuclei count is 116% in assay [2] and 106% in assay [3]. In addition, the fluorescence slope in assay [4] is -0.444 (inactive). In addition, the NADPH fluorescence slope in assay [5] was 2e-05 (inactive). Further, in assay [6], the slope was 0.00511 (inactive).

Consider `O=C1C2C3C=CC(C3)C2C(=O)N1Cc1ccccc1` (centres undefined), for which, in assay [1], the cell count is 480. Moreover, the inhibition is -9.2% (inactive) in assay [1], 40.2% (inactive) in assay [3], -1.99% (inactive) in assay [7] and -2.25% (inactive) in assay [8]. Moreover, the inhibition of aggregation in assay [2] was -2.3% (inactive). Besides, the nuclei count in assay [2] stood at 102%; in assay [3] it was 74.3%. Besides, the fluorescence slope in assay [4] is -0.618 (inactive). Also, the NADPH fluorescence slope in assay [5] is -6.1e-05 (inactive). Further, the slope in assay [6] was 0.00345 (inactive).

With `CN(C1CCCCC1)S(=O)(=O)c1ccc(S(=O)(=O)N2CCCC2)cc1`, the cell count in assay [1] was determined as 737. Moreover, the inhibition in assay [1] is -10.5% (inactive); in assay [3], -78.3% (inactive); in assay [7], 16.1% (inactive); in assay [8], 21.2% (inactive). The inhibition of aggregation in assay [2] is -9.6% (inactive). Further, the nuclei count was 100% in assay [2] and 126% in assay [3]. The fluorescence slope in assay [4] was -0.432 (inactive). For the same molecule, the NADPH fluorescence slope in assay [5] is -2.1e-05 (inactive). In assay [6], the slope was 0.00521 (inactive).

The term inhibition denotes the drop in the measured response relative to a control, in per cent.

The values above are taken from PubChem BioAssay.
